# Measurements published in PubChem BioAssay AID1159580 (chemical genetic matrix, 2015).
# About 2,000 (36%) of roughly 5,500 compounds were called active. Not shown: some 18% with an inconclusive outcome. The list shows a part of the results. Values without a mark were called inactive. Rule as the data show it: active = normalized growth mostly below about 0.91 (no sharp cut-off); inconclusive = no clear call, values can overlap the other calls; inactive = mostly above about 0.92.
# Assay: chemical genetic growth profiling, strain panel (AID 1159580);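 also: tested at 20 µM; growth read once vehicle control cultures reached saturation at 30 °C; 1 = growth at the plate median or of vehicle wells; lower values mean less growth of the strain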
# Settings: growth OD
compound,measurement,setting,value
Nc1nccs1,normalized growth,"S. cerevisiae deletion strains, locus YJL187C, strain SWE1 (second series), stronger effect = lower value",0.947
same,normalized growth,"S. cerevisiae deletion strains, locus YJL187C, strain SWE1, stronger effect = lower value",0.998
same,normalized growth,"S. cerevisiae deletion strains, locus YJR043C, strain POL32, stronger effect = lower value",0.985
same,normalized growth,"S. cerevisiae deletion strains, locus YKL009W, strain mrt4, stronger effect = lower value",0.985
same,normalized growth,"S. cerevisiae deletion strains, locus YKL068W, stronger effect = lower value",0.981
same,normalized growth,"S. cerevisiae deletion strains, locus YKL085W, strain MDH1 (second series), stronger effect = lower value",0.981
same,normalized growth,"S. cerevisiae deletion strains, locus YKL085W, strain MDH1, stronger effect = lower value",0.981
same,normalized growth,"S. cerevisiae deletion strains, locus YKL160W, strain elf1, stronger effect = lower value",0.98
same,normalized growth,"S. cerevisiae deletion strains, locus YKL190W, strain CNB1, stronger effect = lower value",0.992
same,normalized growth,"S. cerevisiae deletion strains, locus YKR001C, strain vps1, stronger effect = lower value",0.985
same,normalized growth,"S. cerevisiae deletion strains, locus YKR026C, strain gcn3, stronger effect = lower value",0.995
same,normalized growth,"S. cerevisiae deletion strains, locus YKR091W, strain srl3, stronger effect = lower value",0.998
same,normalized growth,"S. cerevisiae deletion strains, locus YLL001W, strain dnm1, stronger effect = lower value",0.947
same,normalized growth,"S. cerevisiae deletion strains, locus YLL026W, stronger effect = lower value",0.993
same,normalized growth,"S. cerevisiae deletion strains, locus YLL041C, strain sdh2, stronger effect = lower value",0.991
same,normalized growth,"S. cerevisiae deletion strains, locus YLR027C, strain aat2, stronger effect = lower value",0.988
same,normalized growth,"S. cerevisiae deletion strains, locus YLR039C, strain RIC1, stronger effect = lower value",0.929
same,normalized growth,"S. cerevisiae deletion strains, locus YLR058C, strain SHM2, stronger effect = lower value",0.974
same,normalized growth,"S. cerevisiae deletion strains, locus YLR102C, strain apc9, stronger effect = lower value",0.996
same,normalized growth,"S. cerevisiae deletion strains, locus YLR221C, strain rsa3, stronger effect = lower value",0.992
same,normalized growth,"S. cerevisiae deletion strains, locus YLR258W, strain gsy2, stronger effect = lower value",1
same,normalized growth,"S. cerevisiae deletion strains, locus YLR262C, strain YPT6 (second series), stronger effect = lower value",0.939
same,normalized growth,"S. cerevisiae deletion strains, locus YLR262C, strain YPT6, stronger effect = lower value",0.929
same,normalized growth,"S. cerevisiae deletion strains, locus YLR268W, strain sec22, stronger effect = lower value",0.968
same,normalized growth,"S. cerevisiae deletion strains, locus YLR320W, strain mms22, stronger effect = lower value",1
same,normalized growth,"S. cerevisiae deletion strains, locus YLR330W, strain CHS5, stronger effect = lower value",0.993
same,normalized growth,"S. cerevisiae deletion strains, locus YLR342W, strain FKS1 (second series), stronger effect = lower value",1.03
same,normalized growth,"S. cerevisiae deletion strains, locus YLR342W, strain FKS1, stronger effect = lower value",0.975
same,normalized growth,"S. cerevisiae deletion strains, locus YLR357W, strain rsc2, stronger effect = lower value",0.945
same,normalized growth,"S. cerevisiae deletion strains, locus YLR370C, strain arc18, stronger effect = lower value",0.991
same,normalized growth,"S. cerevisiae deletion strains, locus YLR371W, strain rom2, stronger effect = lower value",0.999
same,normalized growth,"S. cerevisiae deletion strains, locus YLR384C, strain iki3, stronger effect = lower value",0.976
same,normalized growth,"S. cerevisiae deletion strains, locus YLR418C, strain cdc73, stronger effect = lower value",1.03
same,normalized growth,"S. cerevisiae deletion strains, locus YML016C, strain PPZ1, stronger effect = lower value",0.984
same,normalized growth,"S. cerevisiae deletion strains, locus YML032C, strain rad52, stronger effect = lower value",0.984
same,normalized growth,"S. cerevisiae deletion strains, locus YML120C, strain ndi1, stronger effect = lower value",0.99
same,normalized growth,"S. cerevisiae deletion strains, locus YML124C, strain tub3, stronger effect = lower value",0.985
same,normalized growth,"S. cerevisiae deletion strains, locus YMR058W, strain fet3, stronger effect = lower value",0.988
same,normalized growth,"S. cerevisiae deletion strains, locus YMR078C, strain ctf18, stronger effect = lower value",0.979
same,normalized growth,"S. cerevisiae deletion strains, locus YMR125W, strain sto1, stronger effect = lower value",0.988
same,normalized growth,"S. cerevisiae deletion strains, locus YMR129W, stronger effect = lower value",0.996
same,normalized growth,"S. cerevisiae deletion strains, locus YMR205C, strain PFK2, stronger effect = lower value",0.983
same,normalized growth,"S. cerevisiae deletion strains, locus YMR223W, strain ubp8, stronger effect = lower value",1.04
same,normalized growth,"S. cerevisiae deletion strains, locus YMR231W, strain pep5, stronger effect = lower value",0.99
same,normalized growth,"S. cerevisiae deletion strains, locus YMR307W, strain GAS1, stronger effect = lower value",1.07
same,normalized growth,"S. cerevisiae deletion strains, locus YNL067W, strain RPL9B, stronger effect = lower value",0.954
same,normalized growth,"S. cerevisiae deletion strains, locus YNL071W, strain lat1, stronger effect = lower value",1
same,normalized growth,"S. cerevisiae deletion strains, locus YNL128W, strain TEP1, stronger effect = lower value",1.01
same,normalized growth,"S. cerevisiae deletion strains, locus YNL209W, strain ssb2, stronger effect = lower value",0.991
same,normalized growth,"S. cerevisiae deletion strains, locus YNL233W, strain BNI4, stronger effect = lower value",0.96
same,normalized growth,"S. cerevisiae deletion strains, locus YNL248C, strain rpa49, stronger effect = lower value",1.02
same,normalized growth,"S. cerevisiae deletion strains, locus YNL250W, strain rad50, stronger effect = lower value",0.989
same,normalized growth,"S. cerevisiae deletion strains, locus YNL271C, strain bni1, stronger effect = lower value",0.978
same,normalized growth,"S. cerevisiae deletion strains, locus YNL298W, strain CLA4, stronger effect = lower value",0.999
same,normalized growth,"S. cerevisiae deletion strains, locus YNL307C, strain MCK1, stronger effect = lower value",0.988
same,normalized growth,"S. cerevisiae deletion strains, locus YNL322C, strain KRE1 (second series), stronger effect = lower value",0.985
same,normalized growth,"S. cerevisiae deletion strains, locus YNR049C, strain mso1, stronger effect = lower value",0.987
same,normalized growth,"S. cerevisiae deletion strains, locus YNR052C, strain pop2, stronger effect = lower value",0.998
same,normalized growth,"S. cerevisiae deletion strains, locus YOL006C, strain TOP1, stronger effect = lower value",0.899
same,normalized growth,"S. cerevisiae deletion strains, locus YOL012C, strain htz1",0.795
same,normalized growth,"S. cerevisiae deletion strains, locus YOL147C, strain pex11, stronger effect = lower value",0.993
same,normalized growth,"S. cerevisiae deletion strains, locus YOR001W, strain rrp6, stronger effect = lower value",0.983
same,normalized growth,"S. cerevisiae deletion strains, locus YOR061W, strain CKA2, stronger effect = lower value",0.958
same,normalized growth,"S. cerevisiae deletion strains, locus YOR069W, strain VPS5, stronger effect = lower value",0.99
same,normalized growth,"S. cerevisiae deletion strains, locus YOR070C, strain gyp1, stronger effect = lower value",0.999
same,normalized growth,"S. cerevisiae deletion strains, locus YOR080W, strain dia2, stronger effect = lower value",0.977
same,normalized growth,"S. cerevisiae deletion strains, locus YOR083W, strain WHI5, stronger effect = lower value",0.971
same,normalized growth,"S. cerevisiae deletion strains, locus YOR106W, strain vam3, stronger effect = lower value",0.955
same,normalized growth,"S. cerevisiae deletion strains, locus YOR136W, strain idh2, stronger effect = lower value",0.988
same,normalized growth,"S. cerevisiae deletion strains, locus YOR144C, strain elg1, stronger effect = lower value",0.992
same,normalized growth,"S. cerevisiae deletion strains, locus YOR184W, strain ser1, stronger effect = lower value",0.914
same,normalized growth,"S. cerevisiae deletion strains, locus YOR265W, strain rbl2, stronger effect = lower value",0.997
same,normalized growth,"S. cerevisiae deletion strains, locus YOR270C, strain vph1, stronger effect = lower value",0.638 (active)
same,normalized growth,"S. cerevisiae deletion strains, locus YOR290C, strain snf2, stronger effect = lower value",0.945
same,normalized growth,"S. cerevisiae deletion strains, locus YOR316C, strain cot1, stronger effect = lower value",0.979
same,normalized growth,"S. cerevisiae deletion strains, locus YPL051W, strain arl3, stronger effect = lower value",0.965
same,normalized growth,"S. cerevisiae deletion strains, locus YPL078C, strain atp4, stronger effect = lower value",0.969
same,normalized growth,"S. cerevisiae deletion strains, locus YPL106C, strain sse1, stronger effect = lower value",0.958
same,normalized growth,"S. cerevisiae deletion strains, locus YPL240C, strain hsp82, stronger effect = lower value",0.994
same,normalized growth,"S. cerevisiae deletion strains, locus YPR119W, strain clb2, stronger effect = lower value",0.988
same,normalized growth,"S. cerevisiae deletion strains, locus YPR141C, strain kar3, stronger effect = lower value",0.973
same,normalized growth,"S. cerevisiae deletion strains, locus YPR163C, strain tif3, stronger effect = lower value",0.985
same,normalized growth,"S. cerevisiae deletion strains, locus YPR167C, strain met16, stronger effect = lower value",0.993
same,normalized growth,"S. cerevisiae deletion strains, strain wtn01, stronger effect = lower value",1.01
same,normalized growth,"S. cerevisiae strains, strain wild type, stronger effect = lower value",0.984
